HP1b binding inh: HTS for Inhibitors of HP1-beta Chromodomain Interactions with Methylated Histone Tails. Potency, µM (series often up to 114 µM), inactives show top-dose activity change, negative = inhibition, most hits filed as inhibitors. 390,000 tested, 0.56% active. Chromobox protein homolog 1 (Homo sapiens), P83916. AlphaScreen HP1-beta / biotin-H3K9me3 peptide binding; note: potency is the fitted concentration of half-maximal effect; nearly all actives have a fitted effect of over 70% in size
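HP1-beta protein (50 nM final) preincubated 30 min at room temperature with biotinylated H3(1-18)K9me3 peptide (50 nM) in PBS pH 7.4, 0.01% Tween-20, then compound added for 30 min. AlphaScreen streptavidin donor/nickel chelate acceptor beads (10 ug/mL final), 30 min dark, luminescence read.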
G9a inh: qHTS Assay for Inhibitors of Histone Lysine Methyltransferase G9a | Potency, µM (top dose mostly 102 µM), without a hit: at the top dose activity, negative = inhibition, most hits filed as inhibitors | 350,000 tested, 8.8% active | G9a H3K9 monomethylation, AlphaScreen, 2 h | Histone-lysine N-methyltransferase EHMT2 (Homo sapiens), Q96KQ7; note: potency is the fitted concentration of half-maximal effect; % is set by controls: 0 for no effect and ±100 for the full control effect; nearly all actives have a fitted effect of over 75% in size
Target sequence (Q96KQ7 913-1193 limits assumed): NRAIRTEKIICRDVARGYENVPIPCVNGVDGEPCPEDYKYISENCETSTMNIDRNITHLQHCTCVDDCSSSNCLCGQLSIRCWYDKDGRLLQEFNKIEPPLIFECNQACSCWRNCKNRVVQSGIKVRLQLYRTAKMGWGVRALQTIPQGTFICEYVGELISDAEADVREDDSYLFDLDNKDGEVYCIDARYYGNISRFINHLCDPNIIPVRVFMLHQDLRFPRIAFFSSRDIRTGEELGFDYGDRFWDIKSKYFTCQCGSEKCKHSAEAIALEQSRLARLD
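Enzyme 20 nM + cpd, 15 min RT; add b-H3K9 pep 500 nM / SAM 20 uM; 2 h RT; anti-H3K9me1 Ab 0.5 ug/mL + SA donor / anti-rabbit acceptor beads 20 ug/mL each, 10 min; AlphaScreen read.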
JMJD2A Tudor inh: qHTS Assay for Inhibitors of JMJD2A-Tudor Domain; Lysine-specific demethylase 4A (Homo sapiens), O75164; AlphaScreen JMJD2A-Tudor / H3K4me3 peptide binding; Potency, µM (doses to about 114 µM), inactives show at the top dose activity change, negative = inhibition, actives largely listed as inhibitors; 390,000 tested, 4.4% active; AID 504339, 2011; note: potency is the fitted concentration of half-maximal effect; % is set by controls: 0 for no effect and ±100 for the full control effect; nearly all actives have a fitted effect of over 50% in size
PLK1 PBD inh: qHTS for Inhibitors of PLK1-PDB (polo-like kinase 1 - polo-box domain): Primary Screen | Plk1 PBD binding of FITC phosphopeptide, fluorescence polarization | 360,000 tested, 2.8% active | Potency, µM, inactives show max response, negative = inhibition, most hits filed as inhibitors | Serine/threonine-protein kinase PLK1 (Homo sapiens), P53350; note: potency is the fitted concentration of half-maximal effect; series mostly up to about 57 µM; % is set by controls: 0 for no effect and ±100 for the full control effect; nearly all actives have a fitted effect of over 65% in size
PI5P4Ka inh: qHTS for Inhibitors of phosphatidylinositol 5-phosphate 4-kinase (PI5P4K); max response, %; 330,000 tested, 1.2% active; PI5P4Kalpha enzyme, ADP-Glo luminescence, 60 min; hits give low values; active = max response of -50% or lower; inconclusive = between -30% and -50%; inactive = -30% or higher; note: value at the top dose of about 77 µM; % is set by controls: 0 for no effect and ±100 for the full control effect
Target sequence (P48426 whole entry, looked up): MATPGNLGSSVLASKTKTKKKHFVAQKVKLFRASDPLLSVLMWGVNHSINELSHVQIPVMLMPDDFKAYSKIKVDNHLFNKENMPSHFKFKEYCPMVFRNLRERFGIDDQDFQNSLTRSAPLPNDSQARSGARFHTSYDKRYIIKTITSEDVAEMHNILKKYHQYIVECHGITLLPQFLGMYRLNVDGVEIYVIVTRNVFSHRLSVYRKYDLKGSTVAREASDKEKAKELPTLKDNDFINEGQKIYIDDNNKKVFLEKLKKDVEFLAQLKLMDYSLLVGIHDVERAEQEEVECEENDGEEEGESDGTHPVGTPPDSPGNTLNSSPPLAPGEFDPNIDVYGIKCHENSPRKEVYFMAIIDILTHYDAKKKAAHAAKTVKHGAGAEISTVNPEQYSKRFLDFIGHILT
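Single end-point luminescence (ADP-Glo) quantified ADP from PI5P4Kalpha turnover; ATP 5 microM final, 1 h at RT, 0.1% CHAPS and 0.28 mM EGTA in HEPES pH 7.4.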
BAZ2B block: qHTS Assay for Inhibitors of BAZ2B; Bromodomain adjacent to zinc finger domain protein 2B (Homo sapiens), Q9UIF8; AlphaScreen BAZ2B-H3K14Ac peptide displacement; Potency, µM (doses to about 114 µM), without a hit: at the top dose activity change, negative = inhibition, hits mostly inhibitors; 360,000 tested, 4.4% active; note: potency is the fitted concentration of half-maximal effect; % is set by controls: 0 for no effect and ±100 for the full control effect; nearly all actives have a fitted effect of over 60% in size
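In this displacement format the biotinylated H3(5-23) peptide acetylated at Lys14 serves as ligand at 50 nM, with BAZ2B at 50 nM in PBS pH 7.4 containing 0.01% Tween-20. Donor and acceptor beads are 10 ug/mL final.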
* marks the source's active call; other numbers are inactive results; ? = inconclusive; / = not tested or not shown; ! = not confirmed by another sample; [ ] = dose if it differs, or a comment. A selection: hits, their analogues and other compounds. The true share with any hit is near 12%. Unless noted, calls come from the whole dose curve; as a rule, active = well fitted curve in the direction sought with a large enough effect; inconclusive = small, poorly fitted or top-dose-only effect, or another doubt; inactive = no such curve, though single readings can be large; an effect the other way counts as inactive or inconclusive.

SMILES | HP1b binding inh | G9a inh | JMJD2A Tudor inh | PLK1 PBD inh | PI5P4Ka inh | BAZ2B block
O=S(=O)(NCCO)c1ccc2c(c1)Cc1cc(S(=O)(=O)NCCO)ccc1-2 | 2% | 6% | -8% | 6% | 2 | 3%
CCOC(=O)C(Cc1ccccc1)NC(=O)CCc1c(C)nc2nc(C)nn2c1C (stereo not drawn) | ? | 8%[59 µM] | 7% | 27µM* | -10 | -1%
COc1ccc(OCC(O)CN2CCN(CC(O)COc3ccc(OC)cc3)CC2)cc1 (stereo not drawn) | 16% | -11% | -17% | 4% | 2 | -5%
Nc1c(C(=O)O)sc2nc(-c3ccccc3)cc(-c3ccc(Cl)cc3)c12 | 10% | -9% | ? | ? | -19 | ?
O=C(O)c1ccc(N=c2oc3cc(O)ccc3cc2C(=O)NCc2ccccc2)cc1 | 20% | ? | ? | ? | -78* | ?
O=C(O)/C=C/c1ccc(S(=O)(=O)Nc2ccc(OCc3ccccc3)cc2)cc1 | 27% | 17%[59 µM] | -11% | -1% | -5 | -28%
COC(=O)C(Cc1ccccc1)NS(=O)(=O)c1cc(Br)ccc1Br (stereo not drawn) | 39% | / | -5% | / | / | /
CCC(=O)N(C1=C(NC(C)C)C(=O)c2ccccc2C1=O)C(C)C | 0% | 45µM* | -24% | -1% | -2 | -31%
Nc1cc(C(=O)O)c(N)c2c1C(=O)c1ccccc1C2=O | 14µM* | ? | ? | 19µM* | -83* | 14µM*
O=c1c(C(c2ccccc2)c2c(O)nc3n(c2=O)CCS3)c(O)nc2n1CCS2 | 28% | 40µM* | 5% | ? | -28 | -5%
O=C(N/N=C/c1cc(Br)ccc1OC(=O)c1ccc(Br)cc1)c1ccncc1 | ? | 21% | 89µM* | 4% | 4 | 50µM*
CC(C)c1c(Cl)c(O)c(-c2ccccc2)c(=O)n1-c1ccc(F)cc1 | -15% | 45µM* | 20µM* | 1% | 4 | -11%
CCN1C(=O)/C(=C/N(C(C)=O)c2ccccc2)N(c2ccccc2)C1=S | 18% | ? | -20% | -17% | 0 | -37%
COC(=O)c1ccccc1OCCCOc1ccc(C)cc1OC | / | -3%[59 µM] | / | / | / | -37%
Cc1ccc(CC(=O)NCC(O)c2ccccc2)cc1 (stereo not drawn) | 14% | 21% | -6% | -15% | -7 | 5%
CC(Sc1ncn[nH]1)C(=O)c1c(N)n(C)c(=O)n(C)c1=O (stereo not drawn) | 23% | ? | -4% | -5% | 1 | 8%
COc1ccc(-c2oc3cccnc3c2-c2ccc(OC)nc2)cc1 | 75% | 101% | 52% | 2% | -4 | 27%
O=C(CN1CCN(C(=O)c2ccco2)CC1)Nc1cccc(S(=O)(=O)N2CCCC2)c1 | 22% | ? | -14% | -7% | 0 | 7%
CCOC(=O)CS(=O)(=O)c1nc(-c2ccc(F)cc2)cc(C(F)(F)F)n1 | 32% | ? | -2% | 5.3µM* | -11 | -3%
CSCc1ccc(C(=O)N2CCCC(Nc3ccc4c(c3)OCCO4)C2)o1 (stereo not drawn) | 14% | 79µM* | -23% | -2% | 6 | -35%[57.1 µM]
COc1cc(OC)cc(C(=O)NC(=S)Nc2ccc3[nH]c(=O)[nH]c3c2)c1 | 20% | 6% | -26% | -7% | -12 | 10%
N#C/C(=C\c1ccc(-c2ccc(Br)cc2)o1)C(=O)Nc1ccccc1O | 10% | -24%[59 µM] | -17% | / | / | -1%
C=CCN=c1sc(C(=O)OC)cc(=O)n1CC=C | -15% | 23% | ? | 30µM* | / | -25%
Cn1c(=O)c(CCc2ccccc2)nc2cnc(N3CCNCC3)nc21 | / | 22%[12.7 µM] | / | / | / | /
CCOC(=O)C(Cc1ccccc1)NC(=O)CCc1c(C)nc2ncnn2c1C (stereo not drawn) | 24% | 29%[0.501 µM] | 5% | -7% | 1 | 4%
SMILES | HP1b binding inh | G9a inh | JMJD2A Tudor inh | PLK1 PBD inh | PI5P4Ka inh | BAZ2B block
Cc1ccccc1OCc1nc2ccccc2n1Cc1ccccc1Cl | 73% | 3%[59 µM] | 39% | / | / | 48%
COC(=O)c1ccc(NC(=O)CN2C(=O)CNC2=O)cc1 | 39% | 13µM* | 0% | 0% | -2 | 2%
CC(C)c1ccc(-c2nc3c([nH]2)c(=O)n(C)c(=O)n3C)cc1 | 31% | -3%[59 µM] | -8% | -4% | -13 | 11%
COCCN1C(=O)COc2ccccc2C1C(=O)NC1CCCCC1 (stereo not drawn) | / | / | / | -1% | -7 | /
CCOC(=O)N1CCC(NC(=S)Nc2ccc3nc(N4CCN(CC)CC4)cc(C)c3c2)CC1 | 16% | 25µM* | -18%[11.4 µM] | -22% | 2 | ?
CCCC1=[N+](CC(C)=O)CCn2c(C)ccc21 | 44% | 32µM* | -35% | ? | -12 | -28%
CN(CCc1ccccn1)C1CCCN(S(=O)(=O)c2ccccc2)C1 (stereo not drawn) | 15% | 62% | -8% | -2% | 1 | 2%
O=C(Nc1nc(-c2ccc(Br)cc2)ns1)c1ccc(F)cc1 | 42% | 5%[59 µM] | -10% | / | / | 0%
Cc1ccccc1NC(=O)CSc1nc2ccc(NC(=O)c3ccccc3)cc2s1 | 56% | 2%[59 µM] | 6% | / | / | -27%
Nc1ccc2nc3c(=O)n(C4CCCCC4)c(=O)[nH]c3nc2c1 | 31% | -3%[59 µM] | -9% | 5.3µM* | ? | -1%
O=C(N/N=C/c1oc(O)c2ccccc12)c1ccccc1O | -17% | 35µM* | -16% | -6% | -2 | -8%
Cc1cc2c(cc1C)NC(CC(=O)NCc1ccccc1)C(=O)N2 (stereo not drawn) | 20% | 3.2µM* | -24% | 26% | / | 7%
C/C(Cn1cnc([N+](=O)[O-])n1)=N\NC(=O)c1ccc(F)cc1 | 37% | 20µM* | -16% | -1% | -4 | -2%
O=C(CN1CCN(S(=O)(=O)c2cc(Cl)ccc2Cl)CC1)Nc1cccc(F)c1 | 16%[57 µM] | 5%[59 µM] | -8% | / | / | -2%
Cc1ccc(C(=O)Oc2cc(-c3ccc4c(c3)OCO4)cc(=O)c3c(C)oc(C)c23)cc1 | 8% | ? | ? | / | / | ?
Cc1cc(OCC(=O)Nc2cnn(CCCC(=O)O)c2)ccc1Cl | 46% | 14µM*! | -4% | -26% | 4 | -31%

Compound activity as filed in PubChem.
